# PubChem BioAssay (NCATS)
# Results filed as inconclusive are left out. The source made the active and inactive calls. Calls follow the shape of the dose curve; as a rule, active = well fitted inhibition curve with a large enough effect; inconclusive = small, poorly fitted or top-dose-only effect; inactive = flat fitted curve, though single readings scatter.
# Molecular target: Calcium and integrin-binding protein 1 (Homo sapiens) (UniProt Q99828)
# Experiment: Primary qHTS for Identification of Calcium Integrin Binding Protein 1 (CIB1) Competitor (AID 1508620); also: top concentration of the series differs between compounds
# Conditions: CIB1-GST / FITC-alphaIIb peptide fluorescence polarization; series mostly up to 57.7 µM; activity change, negative = inhibition: at the top concentration
# How it was run: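 Fluorescence polarization competition: GST-tagged CIB1 (1 uM final) preincubated with compound 15 min at room temperature, then FITC-labelled alphaIIb peptide (100 nM final) added. After 15 min at room temperature, polarization read at Ex 480/Em 540.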
# % is scaled to controls: 0 for no effect and ±100 for the full control effect.
# Sequence of Calcium and integrin-binding protein 1 (Homo sapiens) (Q99828 whole entry, looked up): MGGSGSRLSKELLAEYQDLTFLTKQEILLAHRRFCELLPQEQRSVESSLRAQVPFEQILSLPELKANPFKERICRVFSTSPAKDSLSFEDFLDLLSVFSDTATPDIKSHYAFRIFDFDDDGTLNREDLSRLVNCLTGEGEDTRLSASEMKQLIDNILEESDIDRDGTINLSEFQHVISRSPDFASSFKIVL
row,Structure (SMILES),"activity change, negative = inhibition"
1,CC(C)N[C@@H]1CCn2c(=O)[nH]c3cccc(c32)[C@@H]1O,-0.58% (inactive)
2,CC(C)[C@]12O[C@@H]1[C@@H]1O[C@]13[C@]1(O[C@H]1C[C@@H]1C4=C(CC[C@@]13C)C(=O)OC4)[C@H]2O,-8.26% (inactive)
3,C[C@]12CC[C@H]3[C@@H](CCC4=CC(=O)CC[C@@]43C)[C@H]1CC[C@H]2O,-1.48% (inactive)
4,C[C@@H]1[C@H](O)[C@@H](C)C=CC=CCCC=CC=CC=CC=C[C@H](O[C@H]2O[C@@H](C)[C@H](O)[C@@H](N)[C@@H]2O)CC2O[C@](O)(C[C@@H](O)[C@H](O)CC[C@@H](O)C[C@@H](O)C[C@@H](O)CC(=O)O[C@H]1C)C[C@H](O)[C@H]2C(=O)O,3.67% (inactive)
5,COC1=CC(C)=C[C@@H](C)[C@@H](O)[C@@H](C)CC(C)=CC=C[C@H](OC)[C@H]([C@@H](C)[C@@H](O)[C@H](C)[C@@]2(O)C[C@@H](O)[C@H](C)[C@@H](C(C)C)O2)OC1=O,0.0575% (inactive)
6,CC(O)=C(C#N)C(=O)Nc1cc(Br)ccc1Br,-3.61% (inactive)
7,CC(=Cc1csc(C)n1)[C@@H]1C[C@H]2O[C@@H]2CCC[C@H](C)[C@@H](O)[C@@H](C)C(=O)C(C)(C)[C@@H](O)CC(=O)O1,-0.705% (inactive)
8,C[C@@H]1CC[C@H]2[C@@H](C)C(=O)O[C@@H]3O[C@@]4(C)CC[C@H]1[C@]32OO4,-0.496% (inactive)
